# Data reported in PubChem BioAssay AID2796 (The Scripps Research Institute Molecular Screening Center, 2010).
# Hit rate of the full screen: of about 320,000 compounds, about 8,000 (2.5%) were called active. No stated cut-off is given here; in the data, active means activation above about 47%; inactive means the rest. The entries come from a sample that favours actives as a whole.
# Molecular target: Aryl hydrocarbon receptor (Homo sapiens) (UniProt P35869)
# Test: AHR activators, primary screen, cell-based, luminescence, luciferase reporter, human (AID 2796);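 further: 0% = vehicle wells and 100% = reference agonist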
# Conditions: AHR-responsive luciferase reporter cells, at 5 µM, hits give high values
# Chain of Aryl hydrocarbon receptor (Homo sapiens) (P35869 whole entry, looked up): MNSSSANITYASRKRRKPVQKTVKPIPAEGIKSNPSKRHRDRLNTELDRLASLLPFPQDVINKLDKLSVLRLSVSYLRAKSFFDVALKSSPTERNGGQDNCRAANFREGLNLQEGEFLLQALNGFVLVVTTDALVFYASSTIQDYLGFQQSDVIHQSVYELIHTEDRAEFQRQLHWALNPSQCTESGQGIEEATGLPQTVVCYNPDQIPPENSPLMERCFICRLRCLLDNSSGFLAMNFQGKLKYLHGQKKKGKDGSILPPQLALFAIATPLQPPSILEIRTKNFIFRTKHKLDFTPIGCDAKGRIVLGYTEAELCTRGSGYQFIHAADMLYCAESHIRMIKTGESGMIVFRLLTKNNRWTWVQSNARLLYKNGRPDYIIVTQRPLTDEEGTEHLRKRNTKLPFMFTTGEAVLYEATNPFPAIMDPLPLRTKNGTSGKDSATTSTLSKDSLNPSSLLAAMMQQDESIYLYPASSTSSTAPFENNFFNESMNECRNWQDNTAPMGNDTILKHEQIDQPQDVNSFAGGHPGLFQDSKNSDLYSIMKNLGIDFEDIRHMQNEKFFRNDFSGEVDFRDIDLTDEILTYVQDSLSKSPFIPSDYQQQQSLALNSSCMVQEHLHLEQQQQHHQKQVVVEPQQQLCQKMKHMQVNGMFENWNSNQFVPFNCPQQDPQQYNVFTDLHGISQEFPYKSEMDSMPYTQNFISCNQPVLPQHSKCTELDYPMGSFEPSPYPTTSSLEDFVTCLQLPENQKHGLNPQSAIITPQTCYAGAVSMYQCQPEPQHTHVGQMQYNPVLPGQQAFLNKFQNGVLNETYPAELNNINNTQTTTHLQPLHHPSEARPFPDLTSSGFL
row,SMILES,activation
1,Cc1cc(C)c(NC(=O)CN2CCOCCOCCOCCOCC2)c(C)c1,0.35% (inactive)
2,CCc1cc2c(=O)c(-c3ccc(F)cc3)c(C(F)(F)F)oc2cc1OCC(=O)O,8.09% (inactive)
3,C[C@H]1CN([C@@H](C)CO)C(=O)Cc2cc(NC(=O)Cc3ccccc3)ccc2O[C@H]1CN(C)S(=O)(=O)c1cccs1,-0.6% (inactive)
4,CCCCCOc1ccc(CSC2=NCCN2)cc1[N+](=O)[O-],6.95% (inactive)
5,CCOc1ccccc1NC(=O)c1cccnc1,93.9% (active)
6,COn1c(-c2ccc(Cl)cc2Cl)nc2ncccc21,2.64% (inactive)
7,COC(=O)c1sccc1NC(=S)Nc1ccc(C)cc1,1.83% (inactive)
8,CCn1c(=O)c(C(=O)NCc2ccc3c(c2)OCO3)c(O)c2ccccc21,1.55% (inactive)
9,O=C(c1ccc(Cl)c([N+](=O)[O-])c1)N1CCN(c2ccccc2)CC1,2.09% (inactive)
10,CC(C)C(NC(=O)OCc1ccccc1)C(=O)OCC(=O)N1C(C)CCCC1C (centres undefined),2.02% (inactive)
11,Cc1ccc2[nH]c(=O)c(CN(CCCN(C)C)C(=O)Nc3cccc(Cl)c3)cc2c1,0.48% (inactive)
12,CN1CCN(C(CNS(=O)(=O)c2cccs2)c2cccnc2)CC1 (centres undefined),0.06% (inactive)
13,COc1ccc(Cl)cc1C(=O)NNC(=S)NC1CCCC1,32.1% (inactive)
14,CN1CCN(C(=O)c2cnn(-c3ccccc3)c2NC(=O)c2ccc([N+](=O)[O-])cc2)CC1,4.36% (inactive)
15,c1ccc(-n2nnnc2-c2cccnc2)cc1,36.3% (inactive)
16,CC(=O)c1cc(NC(=O)c2ccccc2)c(=O)oc1/C=C/N(C)C,60.3% (active)
17,NS(=O)(=O)c1cccc(NC(=O)CN2CCCc3ccccc32)c1,3.96% (inactive)
18,CC(C)C(=O)Nc1c(C(=O)c2ccc(F)cc2)oc2ccccc12,132% (active)
19,COC(=O)c1ccc(C(NC(=O)OCc2ccccc2)/C(C)=C/[C@@H](C)C(=O)NCc2ccc(OC)c(OC)c2)cc1 (some centres undefined),6.4% (inactive)
20,COc1ccccc1CNC(=O)c1ccc(CS(=O)(=O)c2ccccc2)o1,-0.56% (inactive)
21,Nc1ccc(-c2nnc(-c3ccccc3)o2)cc1,3.02% (inactive)
22,O=S1(=O)CC(NCc2ccccc2)C(Nc2ccc(Cl)cc2)C1 (centres undefined),0.94% (inactive)
23,CCOC(=O)c1cccc(NC(=O)C2CCCN(S(=O)(=O)c3cnc[nH]3)C2)c1 (centres undefined),0.81% (inactive)
24,CCOC(=O)c1ccc2[nH]c3c(c2c1)CCCC3NC=O (centres undefined),115% (active)
25,O=C(c1ccc(-c2ccccc2)cc1)C1CCCN(C(=O)c2cncs2)C1 (centres undefined),37.6% (inactive)

row,SMILES,activation
1,COCCNC(=O)c1ccc(S(=O)(=O)c2ccc(Cl)cc2)c(NC(C)=O)c1,5.01% (inactive)
2,COc1ccc2[nH]c(C(=O)N/N=C/c3cc(OC)c(OC)c(OC)c3)cc2c1,30.9% (inactive)
3,Cc1cccc(NC(=S)NCc2ccc3[nH]c4c(c3c2)CCCC4)c1,68% (active)
4,COCC1CCCN(Cc2cn[nH]c2-c2cc3ccccc3o2)C1 (centres undefined),4.44% (inactive)
5,O=C(Nc1cccnc1)c1cc([N+](=O)[O-])ccc1Cl,0.88% (inactive)
6,Cc1cc(=O)oc2cc(OCC(=O)Nc3nnc(C4CC4)s3)ccc12,9.3% (inactive)
7,COc1cc(SC#N)ccc1N=Cc1c(C)[nH]n(-c2ccc(C)cc2)c1=O,71.7% (active)
8,C=CCNC(=S)N1CCc2[nH]c3ccccc3c2C1,73.6% (active)
9,CC(Sc1nncn1C)C(=O)NCCC1=CCCCC1 (centres undefined),-0.01% (inactive)
10,O=C(COC(=O)c1ccco1)Nc1ccc(Cl)cn1,10.9% (inactive)
11,COc1ccc(C2OCC3(CO2)SC(=O)NC3=O)cc1OC (centres undefined),3.57% (inactive)
12,CCN(CC)C(=O)CC1(c2ccccc2OC)CCOC(C(C)C)C1 (centres undefined),-3.4% (inactive)
13,O=C(Nc1ccccc1F)c1ccc2c(c1)OCO2,7.6% (inactive)
14,CC(C)CNC(=O)C(=O)Nc1ccc(N(C)C)cc1,48% (active)
15,CCc1ccc(NC(=O)CS(=O)CC(=O)N2CCN(c3ccccc3F)CC2)cc1 (centres undefined),-1.39% (inactive)
16,CC(=O)Nc1ccc(NC(=O)CCN2C(=O)C3CC=CCC3C2=O)cc1 (centres undefined),-0.48% (inactive)
17,CC1=C(C(=O)OCc2ccccc2)C(c2ccco2)n2ncnc2N1 (centres undefined),1.22% (inactive)
18,Cc1cccc(Nc2nc(-c3ccccc3)cs2)n1,95.5% (active)
19,COC(=O)c1[nH]c2ccc(Br)cc2c1NC(=O)Oc1ccccc1,48.5% (active)
20,COCCCNC(=O)c1ccc(CNS(=O)(=O)c2ccc(NC(C)=O)cc2)cc1,0.77% (inactive)
21,Cc1ccsc1C(=O)OCC(=O)Nc1cccc(F)c1,-0.75% (inactive)
22,CSCCC1NC2(C(=O)Nc3ccc(Cl)cc32)[C@@H]2C(=O)N(C3CCCC3)C(=O)[C@H]12 (some centres undefined),8.17% (inactive)
23,CCCOc1ccc(Cl)cc1Nc1nc(NCCO)nc(N2CCCC2)n1,12.8% (inactive)
24,Cn1c(=NC(=O)c2ccco2)sc2cccc(F)c21,58% (active)
